# Measurements published in the supplement of paper PMC10849652.
# The full data set covers some 7,900 targets. This sample favours those with a hit. About 0.6% of all pairs of compound and target were hits. A number with no mark means an inactive call.
# Experiments:
# Test in all cases: log2 fold change, soluble protein after heating vs DMSO (PISA); higher = thermal stabilisation; K562 cells, 10 uM, 30 min; active = over 0.2 and 3.5 SD of the protein, either way, in both replicates (recomputed)
# [1] = compound: CN1CCN(CCOc2cc(OC3CCOCC3)c3c(Nc4c(Cl)ccc5c4OCO5)ncnc3c2)CC1 [saracatinib]
# Procedure, shortened: (§1)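 K562 cells at 2×10^6 cells/mL were given 10 μM compound for 30 min. Aliquots then went through 3 min of heating across 48°C-58°C, were pooled, and were extracted in PBS with 0.5% NP-40 at 4°C, and the supernatant after 21,000xg for 90 min was quantified by TMTpro 16plex LC-MS/MS with channel sums equalised. Thermal stability relative to control samples, from duplicates, is given as log2 fold change.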
# [2] = compound: CN1CC[C@H](c2c(O)cc(O)c3c(=O)cc(-c4ccccc4Cl)oc23)[C@H](O)C1 [alvocidib]
# Procedure, shortened: as §1
# [3] = compound: CN1CCc2c(c3ccccc3n2Cc2ccc(C(=O)NO)cc2)C1 [Tubastatin A]
# Procedure, shortened: as §1
# [4] = compound: CNC(=O)C1=CC=CC=C1NC2=NC(=NC=C2Cl)NC3=C(C=C(C=C3)N4CCOCC4)OC
# Procedure, shortened: as §1
# [5] = compound: CNC(=O)c1ccc(Nc2ncc(C(F)(F)F)c(NCc3nccnc3N(C)S(C)(=O)=O)n2)cc1 [defactinib]
# Procedure, shortened: as §1
# [6] = compound: CNCc1ccc(-c2[nH]c3cc(F)cc4c3c2CCNC4=O)cc1 [rucaparib]
# Procedure, shortened: as §1
# [7] = compound: CNc1nc(-c2ccc3c(N)n[nH]c3c2)cc(N2C[C@@H](C(=O)NC3CCCCC3)CC[C@H]2C)n1
# Procedure, shortened: as §1
# [8] = compound: COC(=O)N[C@@H](C)CNc1nccc(-c2cn(C(C)C)nc2-c2cc(Cl)cc(NS(C)(=O)=O)c2F)n1 [encorafenib]
# Procedure, shortened: as §1
# [9] = compound: COC(=O)[C@H](CCSC)NC(=O)C1=C(C=C(C=C1)NC[C@H](CS)N)C2=CC=CC=C2
# Procedure, shortened: as §1
# [10] = compound: CN1CCN(c2nc(C3=C(c4c[nH]c5ccccc45)C(=O)NC3=O)c3ccccc3n2)CC1 [sotrastaurin]
# Procedure, shortened: as §1
# UniProt Q13422, sequence (Q13422 whole entry, looked up): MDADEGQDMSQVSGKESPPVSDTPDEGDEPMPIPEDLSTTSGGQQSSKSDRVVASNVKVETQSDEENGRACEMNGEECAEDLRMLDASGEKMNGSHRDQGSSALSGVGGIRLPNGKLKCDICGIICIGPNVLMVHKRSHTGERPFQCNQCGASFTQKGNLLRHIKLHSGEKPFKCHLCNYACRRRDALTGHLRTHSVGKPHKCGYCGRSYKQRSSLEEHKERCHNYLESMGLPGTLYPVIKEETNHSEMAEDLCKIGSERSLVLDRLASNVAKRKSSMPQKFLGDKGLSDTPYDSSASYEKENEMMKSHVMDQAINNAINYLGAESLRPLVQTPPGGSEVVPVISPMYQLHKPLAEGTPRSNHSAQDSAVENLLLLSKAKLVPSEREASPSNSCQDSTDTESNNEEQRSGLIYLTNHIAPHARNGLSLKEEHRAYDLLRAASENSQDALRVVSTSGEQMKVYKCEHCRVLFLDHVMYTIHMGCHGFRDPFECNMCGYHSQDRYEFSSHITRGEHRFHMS
# UniProt Q7L590, sequence (Q7L590 whole entry, looked up): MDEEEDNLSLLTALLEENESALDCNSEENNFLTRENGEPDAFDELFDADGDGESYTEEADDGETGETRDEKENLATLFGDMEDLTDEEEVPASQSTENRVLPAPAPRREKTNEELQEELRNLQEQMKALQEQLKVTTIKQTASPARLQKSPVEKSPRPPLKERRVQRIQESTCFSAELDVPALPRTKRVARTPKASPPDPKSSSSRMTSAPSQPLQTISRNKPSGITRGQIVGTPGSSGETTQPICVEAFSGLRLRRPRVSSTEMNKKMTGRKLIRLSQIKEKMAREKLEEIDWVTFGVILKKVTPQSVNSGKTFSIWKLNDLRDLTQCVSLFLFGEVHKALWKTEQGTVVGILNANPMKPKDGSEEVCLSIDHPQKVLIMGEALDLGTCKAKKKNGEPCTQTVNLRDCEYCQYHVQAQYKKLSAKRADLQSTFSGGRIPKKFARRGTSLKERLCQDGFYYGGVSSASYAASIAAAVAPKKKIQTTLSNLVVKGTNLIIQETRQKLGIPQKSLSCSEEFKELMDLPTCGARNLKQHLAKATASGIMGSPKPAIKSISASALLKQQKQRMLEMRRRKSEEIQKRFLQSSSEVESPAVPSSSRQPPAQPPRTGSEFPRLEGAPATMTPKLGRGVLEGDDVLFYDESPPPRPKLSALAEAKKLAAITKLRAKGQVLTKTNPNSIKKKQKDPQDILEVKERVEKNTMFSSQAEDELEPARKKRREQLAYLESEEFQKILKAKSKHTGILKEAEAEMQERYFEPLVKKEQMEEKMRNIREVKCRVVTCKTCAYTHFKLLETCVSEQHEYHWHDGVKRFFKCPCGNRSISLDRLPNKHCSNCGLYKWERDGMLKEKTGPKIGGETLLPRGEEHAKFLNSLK
# UniProt O60333, sequence (O60333 whole entry, looked up): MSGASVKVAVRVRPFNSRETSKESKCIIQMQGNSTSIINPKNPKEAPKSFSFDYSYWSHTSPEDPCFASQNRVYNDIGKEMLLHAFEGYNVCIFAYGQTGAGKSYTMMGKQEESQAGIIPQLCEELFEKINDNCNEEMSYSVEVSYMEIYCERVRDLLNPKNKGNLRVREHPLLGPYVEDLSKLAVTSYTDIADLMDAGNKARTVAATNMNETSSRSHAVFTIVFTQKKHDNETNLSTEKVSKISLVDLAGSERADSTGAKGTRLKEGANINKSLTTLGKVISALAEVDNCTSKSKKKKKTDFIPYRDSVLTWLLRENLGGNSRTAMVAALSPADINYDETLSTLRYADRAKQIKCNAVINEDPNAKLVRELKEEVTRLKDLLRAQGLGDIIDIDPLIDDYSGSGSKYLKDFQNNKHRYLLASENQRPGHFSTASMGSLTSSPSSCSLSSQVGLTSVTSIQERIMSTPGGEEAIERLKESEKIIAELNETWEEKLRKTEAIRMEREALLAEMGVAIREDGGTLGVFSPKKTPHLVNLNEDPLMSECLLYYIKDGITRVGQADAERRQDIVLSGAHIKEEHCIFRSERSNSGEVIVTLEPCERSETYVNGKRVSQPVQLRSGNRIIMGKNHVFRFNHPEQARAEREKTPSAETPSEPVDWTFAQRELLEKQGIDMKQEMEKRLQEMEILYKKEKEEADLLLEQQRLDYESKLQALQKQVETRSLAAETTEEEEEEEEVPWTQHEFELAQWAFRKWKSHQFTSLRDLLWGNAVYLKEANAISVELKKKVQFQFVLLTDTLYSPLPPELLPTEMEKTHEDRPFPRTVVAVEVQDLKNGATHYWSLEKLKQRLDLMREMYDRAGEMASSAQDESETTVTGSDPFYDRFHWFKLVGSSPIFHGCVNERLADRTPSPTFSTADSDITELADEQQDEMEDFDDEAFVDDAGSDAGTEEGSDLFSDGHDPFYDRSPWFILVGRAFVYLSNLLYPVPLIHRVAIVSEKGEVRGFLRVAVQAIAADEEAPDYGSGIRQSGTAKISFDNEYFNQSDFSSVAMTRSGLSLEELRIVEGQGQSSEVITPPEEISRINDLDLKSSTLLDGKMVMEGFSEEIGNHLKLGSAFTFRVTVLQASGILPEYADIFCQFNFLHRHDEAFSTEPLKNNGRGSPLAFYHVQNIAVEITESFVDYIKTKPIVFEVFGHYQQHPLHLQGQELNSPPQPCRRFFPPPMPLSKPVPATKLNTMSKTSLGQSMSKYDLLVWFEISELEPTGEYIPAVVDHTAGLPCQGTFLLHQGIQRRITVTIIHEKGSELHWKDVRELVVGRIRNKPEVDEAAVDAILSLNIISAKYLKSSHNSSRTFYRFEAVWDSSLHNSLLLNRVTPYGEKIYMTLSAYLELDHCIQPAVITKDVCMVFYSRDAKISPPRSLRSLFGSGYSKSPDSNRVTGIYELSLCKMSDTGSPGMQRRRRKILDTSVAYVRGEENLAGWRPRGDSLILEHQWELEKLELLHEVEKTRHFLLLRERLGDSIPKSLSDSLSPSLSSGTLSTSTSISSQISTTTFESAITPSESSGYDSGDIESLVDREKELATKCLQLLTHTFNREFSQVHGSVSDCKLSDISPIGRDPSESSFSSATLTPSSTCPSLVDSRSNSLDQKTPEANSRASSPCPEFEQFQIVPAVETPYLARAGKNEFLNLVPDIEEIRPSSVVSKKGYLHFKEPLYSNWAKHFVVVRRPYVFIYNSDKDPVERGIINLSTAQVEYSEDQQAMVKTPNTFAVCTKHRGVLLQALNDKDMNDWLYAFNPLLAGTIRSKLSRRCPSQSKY
# UniProt Q2M2Z5, sequence (Q2M2Z5 whole entry, looked up): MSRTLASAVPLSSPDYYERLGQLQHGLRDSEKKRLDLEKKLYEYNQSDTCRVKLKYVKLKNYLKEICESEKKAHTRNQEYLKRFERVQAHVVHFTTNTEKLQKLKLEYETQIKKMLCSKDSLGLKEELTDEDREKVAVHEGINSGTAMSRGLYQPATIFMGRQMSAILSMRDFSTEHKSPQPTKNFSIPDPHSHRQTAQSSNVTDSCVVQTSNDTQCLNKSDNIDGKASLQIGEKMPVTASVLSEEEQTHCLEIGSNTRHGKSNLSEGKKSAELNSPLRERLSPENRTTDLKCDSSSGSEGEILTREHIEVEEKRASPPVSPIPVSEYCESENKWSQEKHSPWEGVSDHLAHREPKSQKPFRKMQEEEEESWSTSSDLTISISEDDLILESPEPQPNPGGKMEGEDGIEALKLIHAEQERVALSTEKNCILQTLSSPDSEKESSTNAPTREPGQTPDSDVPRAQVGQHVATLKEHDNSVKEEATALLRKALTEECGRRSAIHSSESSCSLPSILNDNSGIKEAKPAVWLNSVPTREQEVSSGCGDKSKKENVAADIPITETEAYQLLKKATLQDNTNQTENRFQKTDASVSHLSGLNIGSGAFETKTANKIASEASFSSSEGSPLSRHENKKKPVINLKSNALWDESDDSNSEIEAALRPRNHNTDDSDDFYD
# UniProt P08514, sequence (P08514 whole entry, looked up): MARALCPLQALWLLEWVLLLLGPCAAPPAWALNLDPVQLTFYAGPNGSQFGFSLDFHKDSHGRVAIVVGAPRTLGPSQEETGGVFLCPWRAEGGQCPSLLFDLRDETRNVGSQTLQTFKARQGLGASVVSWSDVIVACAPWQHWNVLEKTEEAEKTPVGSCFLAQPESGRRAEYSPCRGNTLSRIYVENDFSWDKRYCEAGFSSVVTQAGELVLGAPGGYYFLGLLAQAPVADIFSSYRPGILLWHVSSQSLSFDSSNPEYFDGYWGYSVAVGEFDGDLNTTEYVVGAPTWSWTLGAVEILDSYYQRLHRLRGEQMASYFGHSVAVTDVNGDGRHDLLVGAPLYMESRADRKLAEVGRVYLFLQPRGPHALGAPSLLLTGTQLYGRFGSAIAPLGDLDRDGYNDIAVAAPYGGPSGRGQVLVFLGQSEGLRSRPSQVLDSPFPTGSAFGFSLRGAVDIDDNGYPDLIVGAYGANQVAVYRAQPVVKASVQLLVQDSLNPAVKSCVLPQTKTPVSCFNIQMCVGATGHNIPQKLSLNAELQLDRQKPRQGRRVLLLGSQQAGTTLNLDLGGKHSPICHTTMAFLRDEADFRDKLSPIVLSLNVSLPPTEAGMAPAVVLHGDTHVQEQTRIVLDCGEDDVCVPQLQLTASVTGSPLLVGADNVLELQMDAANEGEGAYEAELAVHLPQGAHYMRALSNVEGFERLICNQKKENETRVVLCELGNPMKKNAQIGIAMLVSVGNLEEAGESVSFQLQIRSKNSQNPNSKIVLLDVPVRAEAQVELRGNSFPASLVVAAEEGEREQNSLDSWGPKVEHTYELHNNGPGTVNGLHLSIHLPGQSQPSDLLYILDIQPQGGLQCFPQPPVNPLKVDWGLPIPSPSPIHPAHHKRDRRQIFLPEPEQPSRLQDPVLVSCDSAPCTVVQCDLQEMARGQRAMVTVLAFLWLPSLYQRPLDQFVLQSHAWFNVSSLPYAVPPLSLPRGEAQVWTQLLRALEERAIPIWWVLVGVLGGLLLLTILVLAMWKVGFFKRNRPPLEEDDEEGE
# UniProt Q5XKP0, sequence (Q5XKP0 whole entry, looked up): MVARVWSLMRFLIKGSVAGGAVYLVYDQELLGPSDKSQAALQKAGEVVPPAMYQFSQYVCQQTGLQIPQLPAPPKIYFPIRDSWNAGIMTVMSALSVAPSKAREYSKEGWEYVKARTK
Target,log2 fold change [1],log2 fold change [2],log2 fold change [3],log2 fold change [4],log2 fold change [5],log2 fold change [6],log2 fold change [7],log2 fold change [8],log2 fold change [9],log2 fold change [10]
MFSD8 (UniProt Q8NHS3),0.078,-0.044,0.023,-0.003,-0.008,0.039,-0.053,0.012,0.003,
MAPK14 isoform 2 (UniProt Q16539),0.486,-0.021,0.145,0.559,-0.25,0.127,-0.029,0.91 (active),-0.014,-0.085
MAN2B2 (UniProt Q9Y2E5),-0.015,,0.105,0.035,-0.009,-0.158,0.007,0.044,-0.04,-0.018
KPNA4 (UniProt O00629),0.013,-0.085,-0.017,-0.052,-0.095,-0.117,0,0.016,0.015,0.032
INTS5 (UniProt Q6P9B9),-0.051,,-0.133,-0.086,-0.058,,0.044,,0,-0.06
MAP3K4 isoform 2 (UniProt Q9Y6R4),0.077,-0.093,-0.038,0.153,-0.008,0.006,-0.002,-0.023,0.029,0.034
"LRBA, A0A494BZW2",-0.005,0.015,-0.42,-0.368,,-0.055,-0.008,0.041,,0.065
JAK3 (UniProt P52333),-0.03,0.004,-0.016,0.116,0.003,,-0.158,,-0.056,-0.042
LAMP2 isoform 2 (UniProt P13473),0.24,-0.026,0.021,0.027,0.078,0.024,-0.192,0.043,-0.017,
METAP1D (UniProt Q6UB28),0.088,-0.086,-0.181,0.036,0.013,-0.074,0.04,0.006,0.006,-0.042
IP6K1 (UniProt Q92551),-0.174,-0.074,-0.06,0.331,,-0.045,0.119,0.094,,-0.113
MICOS13 (UniProt Q5XKP0),0.039,-0.001,0,0.005,-0.07,-0.041,-0.017,-0.028,-0.005,0.01
LMBR1 isoform 3 (UniProt Q8WVP7),0.085,-0.06,0.079,-0.045,-0.104,,-0.009,,0.132,-0.004
ITGA2B (UniProt P08514),0.025,0.111,-0.043,0.037,0.059,,-0.036,,0.058,-0.03
ITM2C (UniProt Q9NQX7),-0.007,0.034,,0,0.039,,-0.003,,-0.045,-0.072
MARCKSL1 (UniProt P49006),0.02,-0.005,-0.043,0.013,0.007,-0.035,0.063,-0.04,-0.008,0.315 (active)
MAML1 (UniProt Q92585),,0.062,,0.644 (active),-0.179,,,,-0.327,-0.051
LIN52 (UniProt Q52LA3),0.038,,,,,,-0.059,,,
MAP4K4 isoform 3 (UniProt O95819),-0.054,,-0.002,-0.051,-0.067,-0.004,-0.037,0.026,0.018,
MED29 (UniProt Q9NX70),-0.033,,,0.004,,,0.001,,,
LSR (UniProt M0QZL9),,,,,0.065,,,,-0.249,0.042
LRRCC1 (UniProt Q9C099),0,,0.292,,,,0.06,,,
MAP2K5 (UniProt Q13163),0.445,-0.008,,,,,0.004,,,
LYN isoform 2 (UniProt P07948),,0.015,,0.043,-0.035,,,,-0.004,0.034

Target,log2 fold change [1],log2 fold change [2],log2 fold change [3],log2 fold change [4],log2 fold change [5],log2 fold change [6],log2 fold change [7],log2 fold change [8],log2 fold change [9],log2 fold change [10]
LOX (UniProt P28300),,,,-0.303,,,,,,
LMNA isoform 2 (UniProt P02545),,,0.052,,,,,,,
ING5 (UniProt Q8WYH8),,0.034,0.192,-0.147,,0.129,,-0.078,,
IKZF1 isoform 2 (UniProt Q13422),,-0.101,-0.123,0.05,-0.106,,,,-0.02,0.049
MAPRE3 isoform 2 (UniProt Q9UPY8),,-0.075,0.13,,,,,,,
MAP4K5 (UniProt Q9Y4K4),,0.072,0.113,-0.02,-0.02,-0.08,,0.082,-0.041,
ITPRID2 (UniProt P28290),,,,-0.299,-0.158,-0.019,,-0.087,0.059,
KMT5A (UniProt Q9NQR1),,,,,,,,,,-0.18
MFSD1 isoform 6 (UniProt Q9H3U5),,0.022,-0.039,0.066,0.046,-0.014,,-0.028,-0.004,-0.041
MGRN1 isoform 2 (UniProt O60291),,0.036,0.197,-0.054,,,,,,
LAPTM4B (UniProt Q86VI4),,,,0.007,,0,,0.009,,-0.194
MAPK12 (UniProt P53778),0.119,,-0.037,0.112,-0.06,0.101,-0.074,0.017,0.059,
KIF13A isoform 4 (UniProt Q9H1H9),,-0.091,,,,,,,,-0.027
MAPK11 (UniProt Q15759),,,0.208,0.615,,,,,,
MAP3K20 isoform 2 (UniProt Q9NYL2),,,0.093,-0.024,,,,,,0.059
MCOLN3 (UniProt Q8TDD5),,,-0.001,-0.141,,-0.275,,-0.026,,
MBLAC1 (UniProt A4D2B0),0.164,0.002,,0.049,0.003,0.023,-0.005,0.035,-0.02,
KIZ (UniProt Q2M2Z5),,-0.076,,,,-0.027,,-0.038,,
MAP4K4 isoform 6 (UniProt O95819),-0.108,,-0.016,,-0.012,0.067,-0.186,0.049,-0.036,
KIF1B isoform 3 (UniProt O60333),,,,,0.127,-0.046,,-0.222,0.17,
MAP4K2 (UniProt Q12851),,-0.076,0.076,,,-0.003,,0.066,,-0.184
IGFBP6 (UniProt P24592),0.011,0.136,,,0.144,,-0.094,,0.055,
MCM10 (UniProt Q7L590),,,-0.017,0.014,0.018,-0.021,,-0.049,-0.007,-0.09
IKZF1 (UniProt R9R4D9),0.019,0.155,-0.158,,,,-0.038,,,
